A selection: hits, their analogues and other compounds. The true share with any hit is near 8.7%.
JMJD2A Tudor: inhibitors of human JMJD2A Tudor domain; O75164; AlphaScreen JMJD2A-Tudor / H3K4me3 peptide binding; Potency, µM (top dose mostly 114 µM), hits mostly inhibitors; 390,000 tested, 4.4% active; AID 504339; note: nearly all actives have a fitted effect of over 50% in size
Sfp PPTase inh: blocks B. subtilis Sfp PPTase activity; AID 1490; Biochemical Sfp PPTase activity, qHTS; 310,000 tested, 3.5% active; Potency, µM, actives largely listed as inhibitors; Q9F4F7;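 note: the enzyme is Sfp with the accession as filed and its product quenches rhodamine fluorescence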
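Buffer: 50 mM Hepes-Na pH 7.6, 10 mM MgCl2, 0.01% Nonidet P-40, 0.01% BSA. Enzyme 15 nM, pre-exposed to compound 15 min; substrates then added and fluorescence change tracked over 30 min.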
HP1b chromo inh: blocks HP1-beta chromodomain binding to methylated histone tails; 390,000 tested, 0.56% active; AlphaScreen HP1-beta / biotin-H3K9me3 peptide binding; Potency, µM (highest dose often 114 µM), hits mostly inhibitors; AID 540317; P83916; note: nearly all actives have a fitted effect of over 70% in size
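Compound inhibition of the preformed complex between 50 nM HP1-beta and 50 nM biotinylated H3K9me3 peptide was read by AlphaScreen. Buffer was PBS pH 7.4 with 0.01% Tween-20. Incubations ran 30 min at room temperature, with 10 ug/mL donor/acceptor beads.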
G9a inh: blocks human histone lysine methyltransferase G9a | Potency, µM (highest dose often 102 µM), hits mostly inhibitors | 350,000 tested, 8.8% active | G9a H3K9 monomethylation, AlphaScreen, 2 h | Q96KQ7; note: nearly all actives have a fitted effect of over 75% in size
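Compounds were preincubated with 20 nM G9a for 15 min, after which biotinylated H3K9 peptide (500 nM) and SAM (20 uM) started a 2 h room-temperature reaction. Monomethylated product was quantified by antibody-based AlphaScreen chemiluminescence.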
ALOX12 inh: blocks human arachidonate 12S-lipoxygenase; 580,000 tested, 1.1% active; Potency, µM (series often up to 108 µM), most hits filed as inhibitors; purified 12hLO, xylenol orange hydroperoxide absorbance; AID 1671190; P18054
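Hydroperoxide product was detected by ferrous iron/xylenol orange as the 573 to 405 nm absorbance ratio. Arachidonic acid at 40 uM (final) was turned over for 30 min at room temperature by 150 nM human 12hLO, pH 7.0 Hepes buffer, after 15 min compound preincubation.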
BAZ2B inh: BAZ2B (human) inhibition. Q9UIF8. AlphaScreen BAZ2B-H3K14Ac peptide displacement. Potency, µM (top dose mostly 114 µM), hits mostly inhibitors. 360,000 tested, 4.4% active. AID 504333; note: nearly all actives have a fitted effect of over 60% in size
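Complex of BAZ2B and biotin-H3K14Ac (50 nM apiece) forms over 30 min at RT, then faces library compounds up to 110 uM for another 30 min; AlphaScreen beads added, 20 min dark incubation, luminescence read.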
A number is an active result; . = inactive; ? = inconclusive; / = not tested or not shown; [ ] = another dose, or the depositor's remark. Calls come from the whole dose curve; as a rule, active = well fitted curve in the direction sought with a large enough effect; inconclusive = small, poorly fitted or top-dose-only effect, or another doubt; inactive = no such curve, though single readings can be large; an effect the other way counts as inactive or inconclusive.

SMILES	JMJD2A Tudor	Sfp PPTase inh	HP1b chromo inh	G9a inh	ALOX12 inh	BAZ2B inh
COc1ccc(N(C(=O)c2ccco2)C(C(=O)NC2CCCC2)c2cccs2)cc1OC (stereo unspecified)	.	40µM	.	?	.	.
Oc1ccc(/C=N/Nc2ccc(Cl)nn2)cc1O	.	79.4µM	.	.	?	.
COc1ccc(NC(=O)c2c(Nc3ccccc3)sc(C(=O)c3ccc(F)cc3)c2N)cc1	45µM	.	.	?	.	?
COc1cccc(CC(=O)N2CCC3(CC2)N(C)C(=O)CS3(=O)=O)c1	/	/	/	/	.	/
COc1cccc(NC(=O)c2ccc(-c3ccccc3[N+](=O)[O-])o2)c1	.	45µM	.	?	.	?
O=C(Nc1ccccc1C(=O)N1CCN(c2cccc(Cl)c2)CC1)C1=CSCCO1	.	.	.	.	.	71µM
Cc1ccc(-n2cccc2C(=S)N=P(N(C)C)(N(C)C)N(C)C)cc1	35µM	?	.	?	?	?
O=C1Cc2cc(S(=O)(=O)N3CCN(c4ccc(Br)cc4)CC3)ccc2N1	141µM	/	/	/	/	/
N#C/C(=N/Nc1ccc(OC(F)(F)F)cc1)C(N)=S	?	?	.	/	?	35µM
Cc1ccc(-c2nnn(CC(=O)N3CCC(C)CC3)n2)o1	.	.	.	35.5µM	.	.
CN(C)CC(=O)c1ccc(-c2ccccc2)cc1	.	?	.	32µM	.	/
CCOC(=O)c1ccccc1NC(=O)NCc1c(-n2cccc2)sc2c1CCN(C)C2	/	/	/	/	.	/
CCOc1ccc(C2c3c(-c4ccccc4)n[nH]c(=O)c3Nc3nnnn32)cc1 (stereo unspecified)	/	/	/	/	.	/
CC1(CNc2ccccc2)COc2ccc(C(=O)Nc3ccc4[nH]ccc4c3)cc2N1 (stereo unspecified)	/	/	/	/	.	/
COc1cccc(NC(=O)Cn2c(-c3cnccn3)nc(C)c(CCO)c2=O)c1	/	/	/	/	.	/
Cc1cccc(NC(=O)c2cc(-c3ccco3)nc3ccccc23)n1	.	22µM	.	32µM	28µM	?
c1ccc(-c2nc(C3CCOCC3)no2)c(OC2CCN(C3CCCC3)C2)c1 (stereo unspecified)	/	/	/	/	.	/
Cc1cc(C=C2C(=O)CCCC2=O)c(C)n1-c1ccccc1	?	.	.	50µM	?	50µM
CC(NC(=S)NC1CCCCC1)c1ccccc1 (stereo unspecified)	.	.	.	.	.	.
CCC1CCCCN1C(=O)COC(=O)c1cnc2ccccc2n1 (stereo unspecified)	/	/	/	/	.	/
CC(=O)N1CCc2cc(S(=O)(=O)CCC(=O)N3CCC(CCOc4ccccc4)C3)ccc21 (stereo unspecified)	/	/	/	/	.	/
COc1cc(-c2cc(C(=O)Nc3ccc(S(=O)(=O)NCc4ccco4)cc3)c3ccccc3n2)cc(OC)c1OC	.	.	.	.	.	.
CCCN(C(=O)c1c(-c2ccccc2)noc1C)c1c(N)n(Cc2ccccc2)c(=O)[nH]c1=O	.	/	.	.[0.0925 µM]	.	.
COc1ccc(CC(=O)Nc2sccc2C#N)cc1S(=O)(=O)N1CCOCC1	.	/	.	40µM	.	.
C=CCn1c(Cc2csc(N)n2)nnc1SCC(=O)OCC	45µM	.	.	.	.	28µM
SMILES	JMJD2A Tudor	Sfp PPTase inh	HP1b chromo inh	G9a inh	ALOX12 inh	BAZ2B inh
CCOc1ccc(NC(=O)c2c(NCc3cc(OC)c(OC)cc3OC)sc3c2CCCC3)cc1	25µM	/	?	13µM	?	25µM
Cc1nonc1NC(=O)COc1ccc(C(C)(C)C)cc1	/	/	/	/	.	/
COc1ccc(-c2ccc(NC(=O)c3ccco3)cc2)nn1	.	/	.	39.8µM	.	.
COc1ccc(N/N=C(\C#N)C(N)=O)cc1	.	.	.	8.9µM	.	.
Cc1sc2nc(CSc3ccc([N+](=O)[O-])cc3)[nH]c(=O)c2c1C	/	50.1µM	/	?	/	.
CC(C)C(Br)C(=O)Nc1ccc(F)cc1 (stereo unspecified)	/	/	/	/	.	/
COc1ccc(-c2noc(CN(C(=O)c3ccco3)C(C)C)n2)cc1OC	/	/	/	/	.	/
CC1(OC(=O)C2CCCC2)C(=O)C=C2C=C(c3ccsc3)OC=C2C1=O (stereo unspecified)	?	.	?	?	7.94µM	50.1µM
Cc1ccc(OCc2ccc(-c3nc(C#N)c(NCc4cccnc4)o3)o2)cc1	20µM	/	?	11.2µM	.	17.8µM
CC(C)(C)OC(=O)NCc1ccc(CNC(=O)c2nc[nH]c2C(=O)N2CCc3ccccc3C2)cc1	.	/	.	.[2.33 µM]	.	50µM
N#Cc1c(SCC(=O)Nc2ccccc2C(F)(F)F)sc2c(O)cc(=O)[nH]c12	.	14µM	.	.	.	.
CCOc1ccc(C(=O)Nc2nnc(C(C)C)s2)cc1OCC	.	89.1µM	.	10µM	.	.
Cc1cc(C)n2[nH]c(=O)c(N=Nc3ccccc3)c2n1	?	.	.	7.9µM	.	?
Cc1ccc(C(=O)N/C(=C\c2ccc(-c3ccc(Cl)cc3Cl)o2)C(=O)NC(C)(C)C)cc1	/	/	/	/	.	/
COc1ccc(CNC(=O)CSc2nnc3c(n2)[nH]c2ccccc23)cc1	.	.	.	.	.	.
CCOC(=O)CC(NS(=O)(=O)c1ccc2[nH]cc(C(=O)O)c(=O)c2c1)c1ccc(OCC)c(OC)c1 (stereo unspecified)	22µM	.	50µM	10µM	.	28µM
CC1(C)OC(C)(C)/C(=C/Nc2ccc(O)cc2)C1=O	?	?	.	8.91µM	?	?
CCCN1C(C(=O)c2ccccc2)=C(OC(=O)c2ccc(C)cc2)c2ccccc2S1(=O)=O	.	/	.	.	.	.
O=c1[nH]c(-c2cccnc2)nc2ccccc12	.	.	.	.	.	.
O=[N+]([O-])c1cc(/C=N/Nc2ccc(S(=O)(=O)Nc3ccc(Cl)cc3)cc2[N+](=O)[O-])ccc1Cl	/	/	/	/	.	/
CCOC(=O)c1c(C)[nH]c(N=Nc2ccc(OC)cc2)c1C	56.2µM	50.1µM	?	28.2µM	?	39.8µM
Cc1cnc2c(S(=O)(=O)NCCCN3CCCC3)cccc2c1	/	/	/	/	.	/
CCNc1nc2ccccc2nc1C(C#N)S(=O)(=O)c1ccc(C)c(C)c1 (stereo unspecified)	/	/	/	/	14µM	/
Cc1c(NC(=S)NC(=O)c2ccc(-c3ccc(Cl)cc3)o2)cccc1C(=O)O	.	.	.	45µM	28µM	.
